tim23-1 inh – growth inhibitors of tim23-1 mutant yeast, primary screen, luminescence, uHTS. S. cerevisiae tim23-1 growth, BacTiter-Glo luminescence, 24 h. 330,000 tested, 1.3% active. inhibition, % at 20 µM;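 active = growth inhibition of the mutant yeast at or above 50%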;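 note: temperature-sensitive mutant grown at 25 °C; plate controls were DMSO-treated mutant yeast for no effect and medium wells lacking yeast for full effect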
tim10-1 inh – growth inhibitors of tim10-1 mutant yeast, primary screen, luminescence, uHTS; inhibition, % at 20 µM; 330,000 tested, 2.2% active; AID 463190, 2010; S. cerevisiae tim10-1 ts strain growth, BacTiter-Glo, 24 h;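 active = inhibition of at least 40%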;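 note: mutant grown at 25 °C; 0% = DMSO wells with yeast and 100% = wells holding no yeast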
TIM10 inh – growth inhibitors of isogenic TIM10 control yeast, primary screen, counter-screen for tim10-1 yeast inhibitor project, luminescence, uHTS. S. cerevisiae TIM10 strain growth, BacTiter-Glo luminescence, 24 h. inhibition, % at 10 µM. 330,000 tested, 1.4% active;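 active = inhibition of 40% or more at the single tested concentration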;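 note: wild-type TIM10 isogenic control strain grown at permissive 25 °C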
Yeast superoxide – reduction of superoxide in aged yeast, primary screen, HTS | S. cerevisiae aged cells, superoxide DHE fluorescence; stronger effect = lower value | superoxide response (% of plate mean), % at 10 µM | 330,000 tested, 0.18% active | AID 2690, 2010;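 active = superoxide response under a set limit, about three screen SD below normal, cut at about 65% in these data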;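 note: yeast aged for seven days with compound at 30 °C before DHE staining; 100% = average MFI of all compound-treated wells on the plate with controls excluded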
NALP3 yeast inh – NALP3 inflammasome inhibitors in reconstituted yeast, primary screen, luminescence, uHTS; Yeast reconstituted NLRP3/ASC/caspase-1, beta-gal luminescence, 24 h; inhibition, % at 10 µM; 330,000 tested, 0.39% active;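 active = inhibition of 50% or more; inactive = inhibition below 50%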;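 note: plate controls were induced DMSO wells for no effect and uninduced yeast grown without galactose for full effect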
Active calls of the source: *; . = no result given. Sampled rows, rich in hits. Any-hit rate of the full collection: about 3.8%.

SMILES	tim23-1 inh	tim10-1 inh	TIM10 inh	Yeast superoxide	NALP3 yeast inh
CC(C)(C)SCCNS(=O)(=O)c1ccc(Cl)cc1	38	32	7	108	16
Cc1nn(Cc2ccccc2)c2c1C(c1cccc(Cl)c1)C(C#N)=C(N)O2 (stereo unspecified)	31	29	35	95	-1
CC(C)(C)OC(=O)N1CCC[C@H]1c1nnc(SCC(=O)Nc2ccc(Br)cc2)o1	23	15	18	104	11
COc1ccc(/C=C(\NC(=O)c2ccccc2)C(=O)NCCC(=O)O)cc1	4	-7	-24	95	7
O=C(NCc1ccc(F)cc1)C1(c2cccs2)CCOCC1	2	-2	-6	94	6
CCn1cc(SCC(=O)NC2CCCC2)c2ccccc21	13	10	-11	111	21
Cc1ccc(Sc2sc(=O)n(C)c2S(=O)(=O)c2ccc(C)cc2)cc1	20	8	9	97	25
Cc1ccc(SCC(=O)OCC(=O)NCCc2ccc(S(N)(=O)=O)cc2)c(C)c1	8	1	-6	98	-4
CCOC(=O)COc1ccc(S(=O)(=O)NC2CC2)cc1	11	0	-5	58*	18
CN(c1ccc(OCC(=O)Nc2cc(Cl)ccc2C(=O)O)cc1)S(=O)(=O)c1ccc(F)cc1	4	1	9	59*	5
Nc1nnc(CSCc2ccc(Cl)cc2Cl)s1	11	29	23	98	-8
CN(C)S(=O)(=O)c1ccc(C(=O)NC(=O)CSc2nncs2)cc1	1	2	-5	79	-6
COCCNC(=S)N/N=C(\C)c1ccc2cc(OC)ccc2c1	49	35	32	101	14
O=C1c2ccccc2C(=O)N1CSc1nnc(Nc2ccccc2F)s1	9	24	2	61*	4
CN(C)S(=O)(=O)c1cccc(-n2sc3ccccc3c2=O)c1	26	15	18	110	-10
N#C/C(=C(/O)c1ccc([N+](=O)[O-])o1)c1nc2ccccc2[nH]1	-3	-2	-1	103	19
O=C1CN(C(=S)NC(=O)c2ccc(-c3ccccc3)cc2)CCN1	-3	-3	-10	98	6
O=c1[nH]c(SCc2ccc([N+](=O)[O-])cc2)nc2[nH]ncc12	10	6	-9	93	19
Cc1nc2ccccc2n1C(=O)c1cc(-c2ccc(Br)cc2)nc2ccccc12	31	21	10	95	13
COc1ccc(OC)c(C(c2nnnn2C2CCCC2)N2CCN(c3ccccc3F)CC2)c1 (stereo unspecified)	14	21	10	124	1
COc1ccc(OC)c(NC(=O)C2CC(=O)N(c3ccccc3)C2)c1 (stereo unspecified)	5	13	0	88	9
COc1ccc2cc(C)c3nnc(SCC(=O)Nc4cc(OC)c(OC)cc4C(=O)O)n3c2c1	16	30	4	106	5
COc1ccc(NC(=O)c2cc(Cl)ccc2NC(=O)c2ccco2)c(OC)c1	28	24	9	96	31
O=C1CC(Sc2nnc(-c3ccccc3O)o2)C(=O)N1c1ccccc1 (stereo unspecified)	38	26	35	104	17
CC(=NCCc1c(C)[nH]c2ccc(OC(F)(F)F)cc12)C1=C(O)CC(c2ccccc2)CC1=O (stereo unspecified)	-11	-26	7	65*	24
SMILES	tim23-1 inh	tim10-1 inh	TIM10 inh	Yeast superoxide	NALP3 yeast inh
CC(=O)c1ccc(OCc2cc(C(=O)NC(C)CCn3cccn3)no2)cc1 (stereo unspecified)	-4	-8	5	97	4
CC(=O)Nc1ccc(NCC(=O)c2ccccc2)cc1	-3	-16	9	93	10
CCn1c(-c2ccccc2)c[nH]c1=S	-10	1	-1	97	16
CCN(C(=O)c1ccc(NC(=O)Cc2ccccc2)cc1)c1ccccc1	24	6	6	103	13
Cc1cc(OCC(=O)NC2CCN(Cc3ccccc3)CC2)c2c(C)c(C)c(=O)oc2c1	-7	-6	-1	102	-6
O=C(N/N=C/c1cccc(C(F)(F)F)c1)c1ccc(O)cc1	12	6	8	63*	6
O=C(NC(=S)NCC1CCCO1)c1ccccc1[N+](=O)[O-] (stereo unspecified)	0	-5	-1	108	5
Cc1nc2ccccc2c(=O)n1/N=C/c1ccccn1	10	11	-1	98	8
O=S(=O)(NCc1ccccc1)c1ccccc1NCCc1ccccc1	40	25	-5	52*	.
O=C(CCc1nc(-c2ccc(Cl)cc2)no1)NC1CCCC1	10	24	16	109	24
Cc1ccc2c(c1)sc(=NC(=O)C1CC1)n2C	-6	5	-15	96	16
COc1ccc(OCCCC(=O)OCC(=O)Nc2nnc(-c3ccccc3)o2)cc1	4	-12	-4	104	6
O=C(NCc1ccc2c(c1)OCO2)c1nc(S(=O)(=O)Cc2ccccc2F)ncc1Cl	36	-17	-21	152	19
CCOc1ccc(NS(=O)(=O)c2cccc(C(=O)N(C)Cc3ccco3)c2)cc1	-3	3	-7	90	21
Cc1ccc(C(=O)Nc2ccc(C(=O)N/N=C/c3c[nH]c4ccccc34)cc2)cc1	-12	16	18	79	13
CCCOc1ccc(C(=O)Nc2ccc(S(=O)(=O)Nc3cc(C)nc(C)n3)cc2)cc1	19	7	-1	62*	10
O=C(O)Cc1ccc2ccc3ccccc3c2c1	8	12	0	112	14
COc1ccc(-n2nnnc2/C=C\Nc2ccc(C)cc2)cc1	15	16	5	99	4
O=C(O)c1cccc(Nc2c([N+](=O)[O-])c(=O)oc3ccccc23)c1	8	-8	-12	64*	12
O=C(COC(=O)c1ccc2ncsc2c1)Nc1ccccc1Cl	7	-23	0	40*	16
CN(C)S(=O)(=O)Oc1ccsc1C(=O)Nc1cccc(Cl)c1	26	31	22	104	24
Cn1ncc(C#N)c1NC(=O)C1CC(c2ccccc2Cl)=NO1 (stereo unspecified)	-11	13	5	44*	11
C/C(CC(=O)Nc1ccc(F)cc1)=N\NC(=O)Cc1csc(N)n1	23	22	1	64*	8

Screens deposited in PubChem by several laboratories.
